dFosB act-1: activators of mouse delta FosB homodimer | activation, % at 25 µM | actives 0.99% (n = 340,000) | purified delta FosB, TAMRA-CDK5 oligo fluorescence polarization; percent of positive-control signal above neutral wells | AID 493131 | P13346;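 active = mean activation above about 17%, with every replicate also reaching it, limit read from the data, passing the limit was not always enough; inconclusive = only one of the two conditions met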
Neddyl block: blocks human cullin neddylation; actives 0.58% (n = 360,000); AID 651699; TR-FRET cullin neddylation, biochemical; inhibition, % at 25 µM; in the data active = inhibition above about 36%
Target sequence (P61081 whole entry, looked up): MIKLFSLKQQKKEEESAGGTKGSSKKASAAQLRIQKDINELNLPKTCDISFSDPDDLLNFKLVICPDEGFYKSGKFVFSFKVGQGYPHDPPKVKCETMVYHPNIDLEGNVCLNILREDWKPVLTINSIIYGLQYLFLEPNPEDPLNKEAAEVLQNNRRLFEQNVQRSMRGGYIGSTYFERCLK
Target sequence (Q13564 whole entry, looked up): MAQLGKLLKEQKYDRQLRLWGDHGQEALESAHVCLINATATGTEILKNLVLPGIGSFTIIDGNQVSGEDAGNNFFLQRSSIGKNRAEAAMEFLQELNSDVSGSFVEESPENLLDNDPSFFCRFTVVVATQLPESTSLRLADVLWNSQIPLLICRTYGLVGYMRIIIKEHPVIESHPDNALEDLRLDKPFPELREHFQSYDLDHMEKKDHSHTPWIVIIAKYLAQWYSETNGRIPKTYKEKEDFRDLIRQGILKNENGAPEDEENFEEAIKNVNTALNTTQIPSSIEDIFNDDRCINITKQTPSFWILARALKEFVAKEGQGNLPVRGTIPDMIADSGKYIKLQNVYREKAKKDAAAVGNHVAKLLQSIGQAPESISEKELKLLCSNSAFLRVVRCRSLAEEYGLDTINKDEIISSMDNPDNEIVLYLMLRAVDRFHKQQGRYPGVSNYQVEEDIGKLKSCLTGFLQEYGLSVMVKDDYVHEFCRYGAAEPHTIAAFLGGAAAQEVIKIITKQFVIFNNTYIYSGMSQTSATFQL
A1 inh: inhibitors of the anti-apoptotic protein A1, read as caspase activation; MEF A1-2A-BIM cells, Caspase-Glo 3/7 luminescence, 3 h; percent of clofoctol response, vehicle zero; caspase activation, % (test concentration not listed); actives 0.066% (n = 330,000); AID 2462;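 active = over half of replicate activation scores above 10%, or exactly half above 10 with the replicate mean above 10; inconclusive = replicate mean below 10 yet half the replicates above 10; inactive = over half of replicates below 10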
GSIS activator: primary screen for activators of insulin secretion dependent on glucose, INS-1E cells, GLuc reporter luminescence | actives 0.61% (n = 370,000) | activation, % at 16.6 µM | AID 743287 | INS-1E GLuc reporter insulin secretion, 2-3 h;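 active = lowest replicate activation of at least 40%, so every replicate reaches that level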
Vif inh: HIV Vif inhibition; HEK293T cells, Vif self-association by quenched fluorescence, imaging, 24 h; inhibition, % at 7.49 µM; actives 0.35% (n = 340,000); AID 602346; in the data active = inhibition above about 50%, passing the limit was not always enough; inconclusive = no clear call, values can overlap the other calls; inactive = below about 31%
dFosB act-2: activators of mouse delta FosB homodimer DNA binding. shares compounds with dFosB act-1. purified delta FosB, TAMRA-CDK5 oligo fluorescence polarization; normalised: neutral wells 0, positive control 100. activation, % at 24.9 µM. 2,400 tested, under 10 active;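 active = highest replicate activation at or above 34% and every replicate reaching that threshold; inconclusive = meets only one of the two criteria; inactive = meets neither criterion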;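 also: higher polarization means more probe DNA bound by delta FosB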
Numbers stand for hits; – = inactive; ? = inconclusive; · = not tested or not shown; + = active, no number. Rows were chosen to be rich in hits. Some 1.9% of all compounds tested hit in one or more screens of this group.

SMILES | dFosB act-1 | Neddyl block | A1 inh | GSIS activator | Vif inh | dFosB act-2
O=C(NCCCn1ccnc1)C(=O)NCC(c1ccco1)N1CCN(c2ccccc2)CC1 (stereo not drawn) | – | – | – | – | – | ·
Clc1ccc2c(NNc3ccccc3Cl)ccnc2c1 | – | – | – | · | – | ·
CCC(=O)Nc1ccc2c(c1)OC[C@@H](C)N(Cc1ccccc1OC)C[C@@H](C)[C@H](OC)CN(C)C2=O | · | · | · | – | · | ·
COc1ccc2cc(C(=O)Nc3ccc(Cl)cc3)sc(=O)c2c1OC | 71 | – | – | – | – | –
O=C(Nc1cc(Cl)ccc1-n1cncn1)c1ccc(Br)o1 | 36 | – | – | – | – | –
CCN1CCN(C(=O)c2ccc3c(=O)n(CCC4=CCCCC4)c(=O)[nH]c3c2)CC1 | – | – | – | · | · | ·
O=C(Nc1nnc(-c2cccs2)s1)c1cccc(F)c1 | 36 | · | – | – | – | –
O=C(/C=C/c1ccccc1)NC(=S)Nc1ccccc1C(=O)NC1CCCCC1 | 39 | – | – | · | – | –
CCC(=O)N1CC2(C1)CN(CC1CCOCC1)[C@H](CO)c1c2c2ccc(OC)cc2n1C | · | · | · | – | · | ·
COc1ccc(C(C)=O)cc1CSc1nc2ccccc2c(=O)n1-c1cccc(C)c1 | 25 | – | – | – | – | –
CO[C@H]1CN(C)C(=O)c2ccc(NC(=O)Nc3ccccc3F)cc2OC[C@H](C)N(C)C[C@H]1C | · | · | · | – | · | ·
C[C@@H]1CN([C@@H](C)CO)C(=O)c2cc(NC(=O)c3ccncc3)ccc2O[C@@H](C)CCCCO[C@@H]1CN(C)C(=O)Nc1cccc2ccccc12 | · | · | · | – | · | ·
C[C@@H]1CN([C@@H](C)CO)C(=O)c2cc(C3=CCCC3)cnc2O[C@@H]1CN(C)Cc1ccc(C(=O)O)cc1 | · | · | · | – | · | ·
C[C@H](CO)N1C[C@H](C)[C@@H](CN(C)C(=O)C2CC2)Oc2ncc(Br)cc2C1=O | · | · | · | – | · | ·
COc1ccc2oc(=O)c(-c3cn4ccc(C)cc4n3)cc2c1 | 26 | – | – | – | – | –
Cc1cc(C)c(NC(=O)CS(=O)CC(=O)Nc2ccc(F)cc2F)c(C)c1 (stereo not drawn) | 22.6 | – | – | – | – | –
COc1ccc(CC(=O)Nc2ccc(-c3noc(-c4ccc(Cl)cc4)n3)cc2)cc1 | 60 | – | – | – | ? | –
CC(C)NC(=O)N(C)C[C@H]1OCCCC[C@@H](C)Oc2ccc(NS(=O)(=O)c3ccc(F)cc3)cc2C(=O)N([C@@H](C)CO)C[C@H]1C | · | · | · | – | · | ·
CN(C)CCCNC(=O)C[C@H]1CC[C@H]2[C@@H](COc3ccc(NC(=O)c4ccc5c(c4)OCO5)cc3C(=O)N2C)O1 | · | · | · | – | · | ·
Cc1ccc(Nc2nc(Nc3ccc(C)cc3)nc(SC3=NCCS3)n2)cc1 | 25.6 | – | – | · | – | –
Cc1nn(C)cc1/C=N/NC(=S)Nc1ccc(Cl)cc1Cl | 33.6 | – | – | – | – | –
Cc1noc(C)c1NC(=O)N(C)C[C@@H]1Oc2c(NC(=O)NC(C)C)cccc2C(=O)N([C@H](C)CO)C[C@@H]1C | · | · | · | – | · | ·
O=C1Nc2cc(C(=O)NCCCN3CCCC3)ccc2S/C1=C/c1ccccc1F | – | – | – | – | – | ·
O=C(Cn1nnc(-c2ccccc2F)n1)Nc1cccc2ncccc12 | 26.0 | – | – | · | – | –
CCCNC(=O)N1CCC2(CC1)CN(C(=O)CC1CC1)[C@H](CO)c1c2c2ccc(OC)cc2n1C | · | · | · | – | · | ·
SMILES | dFosB act-1 | Neddyl block | A1 inh | GSIS activator | Vif inh | dFosB act-2
O=C(Nc1ccc2nn(-c3ccccc3)nc2c1)c1cccnc1 | – | – | – | · | – | ·
COc1ccc(/C=C/C(=O)NC(=S)Nc2ccccc2C(=O)NC2CCCCC2)cc1 | 44 | – | – | – | – | –
Cc1sc2nc(CN3CCCC3)nc(N3CCN(S(=O)(=O)c4cccc(F)c4)CC3)c2c1C | 44 | – | – | – | – | –
COc1ccc(-c2nc(CS(=O)(=O)CC(=O)Nc3ccc(Cl)cc3)c(C)o2)cc1 | 45 | – | – | – | – | –
CCOc1ccccc1-c1nc(-c2ccc(NC(=O)Cc3ccc(OC)cc3)cc2)no1 | 25 | – | – | · | – | –
CCCC(=O)Nc1ccccc1-c1nnn(CC(=O)Nc2ccc(OCC)cc2)n1 | 41.4 | – | – | · | – | –
CC(C)NC(=O)Nc1cccc2c1O[C@H](CN(C)Cc1ccc3c(c1)OCO3)[C@@H](C)CN([C@H](C)CO)C2=O | · | · | · | – | · | ·
CCCOc1ccc(-c2c(C(=O)N/N=C/c3ccccc3)nnn2-c2nonc2N)cc1 | 29.6 | – | – | – | – | –
O=C(COc1ccc(F)cc1)Nc1cc(Cl)ccc1-n1cncn1 | 26 | – | – | – | – | –
Cc1ccc(NC(=O)Cn2c(=O)n(CCCC(=O)NCc3ccco3)c(=O)c3ccccc32)cc1 | 32 | – | – | – | – | –
C[C@H]1CN([C@@H](C)CO)C(=O)Cc2cc(NC(=O)CCN3CCOCC3)ccc2O[C@H]1CN(C)S(=O)(=O)c1ccc(F)cc1 | · | · | · | – | · | ·
COc1cc(-c2nc(-c3ccc(NC(=O)c4ccc5c(c4)OCO5)cc3)no2)cc(OC)c1OC | 43 | – | – | · | – | –
COc1cc(NC(=O)CN2C(=O)C(=O)N(C3CCCC3)C2=O)cc(OC)c1 | – | – | – | – | – | ·
COC(=O)c1ccc(NC(=O)c2sc3nc(-c4ccccc4)cn3c2C)cc1 | 26 | – | – | · | – | –
Cc1c(-c2cc(Br)ccc2O)nc2cc3c(cc2c1C)OCO3 | 24 | – | – | – | – | –
COCC(=O)Nc1ccc2c(c1)[C@@H]1C[C@H](CC(=O)NCc3ccc(OC)cc3)O[C@H](CO)[C@@H]1O2 | · | · | · | – | · | ·
COc1ccc(NC(=O)Nc2ccc3c(c2)C(=O)N([C@@H](C)CO)C[C@H](C)[C@@H](CN(C)C(=O)Nc2ccc4c(c2)OCO4)OCCCC[C@H](C)O3)cc1 | · | · | · | – | · | ·
Cc1cc(C(=O)N/N=C/c2cccc(OC(=O)c3cccc(Br)c3)c2)n[nH]1 | 30 | – | – | – | – | –
COc1ccc(CC(=O)Nc2ccc(-c3noc(-c4cc(OC)c(OC)c(OC)c4)n3)cc2)cc1 | 21 | – | – | · | + | –
COc1ccc(NC(=O)N[C@H]2CC[C@H](CCNC(=O)c3ccccc3F)O[C@H]2CO)cc1 | · | · | · | – | · | ·
CC1CCN(S(=O)(=O)c2ccc(NC(=O)Cn3nnc(-c4ccccc4F)n3)cc2)CC1 | 77.7 | – | – | – | – | –
COc1ccc2cc(C(=O)Nc3ccc(F)cc3)sc(=O)c2c1OC | 34 | – | – | · | – | –
COc1ccc(NC(=O)CS(=O)(=O)Cc2nc(-c3ccc(C)cc3)oc2C)cc1 | – | – | – | – | – | ·
CCC(=O)N(C)C[C@H]1Oc2cc(-c3cccc(OC)c3)ccc2S(=O)(=O)N([C@H](C)CO)C[C@@H]1C | · | · | · | – | · | ·
Cc1nn(CC(=O)Nc2ccc(Cl)cc2)c(=O)c2cc(-c3ccccc3)nn12 | 30.0 | – | – | – | – | –
CC(C)=CC(=O)N1CCC(N2CCC(C(=O)N3CCOCC3)CC2)CC1 | – | – | – | – | – | ·
CCC(=O)Nc1ccc(Cl)c(NC(=S)NC(=O)COc2ccc(Cl)cc2)c1 | 55 | – | – | 44 | – | –
O=C(/C=C/c1ccc(F)cc1)NC(=S)Nc1ccccc1C(=O)NC1CCCCC1 | 22 | – | – | · | – | –
COc1cccc(/C=C2/Sc3ccc(C(=O)NCCCN4CCCC4)cc3NC2=O)c1 | 37 | – | – | – | – | –
O=C(Oc1cccc(-n2cnnn2)c1)c1sc2ccccc2c1Cl | 143 | – | – | – | – | –
